Data taken from PubChem BioAssay AID1259422 (The Scripps Research Institute Molecular Screening Center, 2018).
Screen size: about 640,000 compounds; about 9,300 (1.5%) were called active. The entries come from a sample that favours actives as a whole. Unmarked numbers belong to inactive results. No stated cut-off is given here; in the data, active means inhibition above about 32%; inactive means the rest.

Assay: TEAD-YAP interaction inhibition, primary screen, TEAD-YAP interaction inhibitor project, luminescence, HEK-TIYL cells (AID 1259422);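 further: 0% = median of test compound wells and 100% = reference inhibitor wells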
Conditions: TEAD-Gal4/YAP UAS-luciferase luminescence, at 9.12 µM, stronger effect = higher value

Row | Compound | inhibition
1 | O=C(c1cc(COc2ccc(F)cc2Cl)on1)N1C[C@@H]2CCC[C@H]1C2 | -37.5%
2 | CC(=O)Oc1c(C)cc(C)c2ccc(=O)[nH]c12 | -7.29%
3 | COc1cc(C(=O)N/N=C/c2c(Cl)[nH]c(=O)n2-c2ccccc2)cc(OC)c1OC | 72.6% (active)
4 | CCn1ccc(C(=O)Nc2sccc2C(=O)NC)n1 | 10.4%
5 | COc1ccc(-c2nc(NCc3ccccc3)c3ncn(Cc4ccc(C(F)(F)F)cc4)c3n2)cc1 | 5.78%
6 | COc1ccc2c(c1)CC(C(=O)Nc1ccc(-c3cn[nH]c3)cc1O[C@H]1CCOC1)CO2 (stereo partly drawn) | 22.3%
7 | COC(=O)c1c(NC(=O)C(C)N2C(=O)c3ccccc3C2=O)sc2c1CCCC2 (stereo not drawn) | -8.49%
8 | Cc1ccc(Nc2nc3nonc3nc2NNc2ccccc2)cc1Cl | -9.84%
9 | CCOC(=O)c1c(-c2ccccc2)csc1NC(=O)CNCC(C)C | -3.7%
10 | Nc1c(C(=O)c2ccccc2)sc2nc3c(cc12)CCCCC3 | 72.9% (active)
11 | COc1ccccc1Nc1nc(-c2cc3cccc(OC)c3oc2=O)cs1 | 58% (active)
12 | Nc1nc(NCc2cccnc2)nc2c1ncn2-c1ccsc1 | -5.56%
13 | CCn1c(N=Nc2c(O)[nH]c3ccccc23)nc2c1c(=O)n(C)c(=O)n2C | 6.12%
14 | C=Cc1ccc(Cn2c(C(=O)O)c(CNCc3ccccc3OC)c3ccccc32)cc1 | 14.2%
15 | CCCCCCCN1C(=O)c2c(Cl)c(Cl)c(Cl)c(Cl)c2C1=O | 5.39%
16 | CN(C)S(=O)(=O)c1ccc(NC(=O)COC(=O)c2ccc(NC(N)=O)cc2)cc1 | -1.47%
17 | CCOC(=O)c1c(NC(=O)CN2CCCC2)sc(C)c1-c1ccccc1 | 4.43%
18 | CC[n+]1c(/C=C/c2ccc(N(C)C)cc2)oc2ccccc21 | 1.32%
19 | COc1ccccc1-n1nnnc1SCC(=O)c1ccc(Br)s1 | 2.7%
20 | COc1ccc(-n2nc3c(c2NC(=O)c2cccc(OC)c2OC)CS(=O)C3)cc1 (stereo not drawn) | -1.38%
21 | COc1cccc(/C=N/NC(=O)CC23CC4CC(CC(C4)C2)C3)c1O | 69.8% (active)
22 | CS(=O)(=O)N(CC(O)Cn1c2ccccc2c2ccccc21)c1ccccc1I (stereo not drawn) | -12.3%
23 | COc1ccc(Nc2c(-c3ccccc3O)nc3cnccn23)cc1 | -0.84%
24 | COc1cc(CN2CCN(c3ccccc3OC)CC2)cc(OC)c1 | 4.91%

Row | Compound | inhibition
25 | Cc1ccccc1-n1c(SCC(=O)NNC(=O)c2ccco2)nnc1-c1cccnc1 | -12%
26 | O=[N+]([O-])c1ccc2c(c1)nc1ccccn12 | -11.7%
27 | Cc1ccc(/C=N\NC(=O)c2cc(C(C)(C)C)[nH]n2)cc1 | 45.2% (active)
28 | CCN(CC)CCn1c(=S)sc2c(=O)n(-c3ccccc3OC)c(SCc3ccccc3Cl)nc21 | -5.55%
29 | O=C1NC(=S)S/C1=C/c1ccc(-c2ccc3c(c2)COC3=O)o1 | -7.22%
30 | OCCNc1nc(Nc2ccc(N3CCOCC3)cc2)nc2c1ncn2-c1ccccc1 | 28.7%
31 | CS(=O)(=O)c1ccc(C(=O)OCC(=O)c2ccc3c(c2)OCCO3)cc1[N+](=O)[O-] | 2.27%
32 | COC1CCN(c2nc(CN3CCCC3c3nccs3)nc3ccc(Cl)cc23)CC1 (stereo not drawn) | 42.9% (active)
33 | c1ccc(-n2cnc3c(NCCN4CCOCC4)nc(Nc4ccc(-n5ccnc5)cc4)nc32)cc1 | 61.3% (active)
34 | COc1ccc(/C=C(/NC(=O)c2ccco2)C(=O)Nc2cccc(O)c2)cc1 | 0.64%
35 | COc1ccc(C2C=C(c3ccc(OC(F)F)cc3)Nc3ncnn32)cc1 (stereo not drawn) | -77.6%
36 | O=C(CSc1nc2ccc(Br)cc2c2nc3ccccc3n12)NCc1ccccc1 | 0.74%
37 | COc1ccccc1-c1cnnc(N/N=C/c2cccc(OC)c2OCC(=O)O)n1 | 15%
38 | CCN(CC)CCCN(Cc1ccco1)C(=S)Nc1cc(C)c(Cl)cc1OC | 3.59%
39 | CC1CCCC(NC(=O)C2N(C3CCCC(C)C3C)C(=O)C3C(C(=O)Nc4cccc(Cl)c4)C4C=CC32O4)C1C (stereo not drawn) | -7.64%
40 | C/C(CC(C)C)=N\NC(=O)c1nnn(-c2nonc2N)c1-c1ccccc1 | -8.99%
41 | Cc1cccc(N(CC(O)c2ccccc2)S(=O)(=O)c2ccc3c(c2)OCCO3)c1 (stereo not drawn) | 2.94%
42 | O=C(/C=C/c1ccccn1)c1ccc2c(c1)OCO2 | -21.2%
43 | O=C1C=C(Nc2ccc(O)cc2)c2ccccc2C1=O | 93.2% (active)
44 | Cn1c(-c2ccco2)nc2cc3ccccc3cc21 | 90.5% (active)
45 | CC(C(=O)N(C)c1ccccc1)N1C(=O)NC(c2ccccc2)(c2ccccc2)C1=O (stereo not drawn) | 6.96%
46 | COc1cccc(CNC(=O)c2[nH]c3cc(-c4cn[nH]c4)ccc3c2CN(C)Cc2ccccc2)c1 | -12.2%
47 | Oc1ccc(/C=N/Nc2ncc(F)c(N3CCOCC3)n2)c(O)c1 | 58.7% (active)
48 | O=C(NNc1nc(-c2cc3ccccc3oc2=O)cs1)c1ccccc1 | -15%
